Measurements: ChEMBL document CHEMBL3988442, “University of Dundee, Small-Polar-MMV Screening Library” (2021)
For some assays here: Results with a measured potency or affinity are listed apart.

What was measured:
Design in all cases: scale not given: direction of the effect not stated beside the values
[1] = molecular target: Protein translocase subunit SecA (Escherichia coli (strain K12)) (UniProt P10408); assay: Assay to Identify E. coli SecA ATPase Inhibitors; assay type: functional; details: 30 µM
[2] = molecular target: T1, Ubiquitin-activating enzyme e1, putative (Leishmania donovani (strain BPK282A1)) (UniProt E9BSI1); assay: Leishmania donovani Ubiquitin Activating Enzyme (LdE1); assay type: functional; details: 30 µM
T1 sequence (whole entry): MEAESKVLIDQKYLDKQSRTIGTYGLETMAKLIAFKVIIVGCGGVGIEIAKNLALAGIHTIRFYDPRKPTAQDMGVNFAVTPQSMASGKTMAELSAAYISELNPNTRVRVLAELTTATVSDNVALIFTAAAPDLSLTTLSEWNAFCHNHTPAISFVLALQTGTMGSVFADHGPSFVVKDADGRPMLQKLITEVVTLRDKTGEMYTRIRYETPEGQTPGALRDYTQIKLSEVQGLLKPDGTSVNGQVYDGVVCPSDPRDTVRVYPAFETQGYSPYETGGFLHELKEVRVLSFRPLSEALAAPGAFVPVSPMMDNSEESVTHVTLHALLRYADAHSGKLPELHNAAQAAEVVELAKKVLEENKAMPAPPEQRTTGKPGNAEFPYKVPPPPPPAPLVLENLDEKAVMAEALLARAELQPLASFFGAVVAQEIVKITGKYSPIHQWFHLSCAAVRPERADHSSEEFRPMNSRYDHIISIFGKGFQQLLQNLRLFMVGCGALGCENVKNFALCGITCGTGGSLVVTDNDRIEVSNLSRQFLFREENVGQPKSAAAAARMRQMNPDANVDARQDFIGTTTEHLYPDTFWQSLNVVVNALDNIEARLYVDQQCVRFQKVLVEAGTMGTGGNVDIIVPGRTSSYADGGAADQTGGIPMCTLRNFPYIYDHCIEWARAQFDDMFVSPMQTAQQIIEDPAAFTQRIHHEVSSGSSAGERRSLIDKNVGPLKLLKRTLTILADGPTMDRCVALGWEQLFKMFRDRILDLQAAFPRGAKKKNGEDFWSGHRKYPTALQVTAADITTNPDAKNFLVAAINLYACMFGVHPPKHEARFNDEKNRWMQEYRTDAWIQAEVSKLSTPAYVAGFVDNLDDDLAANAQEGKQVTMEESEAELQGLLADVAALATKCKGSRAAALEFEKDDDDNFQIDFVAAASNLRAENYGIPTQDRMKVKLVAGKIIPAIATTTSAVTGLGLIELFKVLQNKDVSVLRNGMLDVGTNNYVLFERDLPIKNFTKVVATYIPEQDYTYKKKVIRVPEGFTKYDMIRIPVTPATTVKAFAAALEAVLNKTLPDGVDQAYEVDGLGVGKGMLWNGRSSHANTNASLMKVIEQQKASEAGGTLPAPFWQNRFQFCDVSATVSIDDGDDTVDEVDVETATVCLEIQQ

[3] = molecular target: AMP-activated protein kinase, AMPK (Homo sapiens) (UniProt P54646+O43741+P54619+Q9UGJ0+Q9Y478+Q13131+Q9UGI9); assay: AMP-dependent Kinase enzyme assay. An in vitro enzyme assay that detects ADP turnover that is directly proportional to AMPK activity. This uses naive AMPK that is activated during the assay with MK-8722; assay type: functional; details: 30 µM
[4] = molecular target: Sialic acid-binding Ig-like lectin 9 (Homo sapiens) (UniProt Q9Y336); assay: Hs-Siglec9 ALPHAscreen SOP 20170721; details: 10 µM
Trypanosoma cruzi = assay: Trypanosoma cruzi phosphomannomutase and mannose-1-phosphate guanylyltransferase assay; assay type: functional; details: 10 µM
[5] = molecular target: T2, Arginase-2, mitochondrial (Homo sapiens) (UniProt P78540); assay: in vitro enzyme assay to detect the production of urea directly proportional to the activity of Arginase II; assay type: functional; details: 33.3 µM; note: in the data most compounds retested in dose-response had high values
T2 sequence (whole entry): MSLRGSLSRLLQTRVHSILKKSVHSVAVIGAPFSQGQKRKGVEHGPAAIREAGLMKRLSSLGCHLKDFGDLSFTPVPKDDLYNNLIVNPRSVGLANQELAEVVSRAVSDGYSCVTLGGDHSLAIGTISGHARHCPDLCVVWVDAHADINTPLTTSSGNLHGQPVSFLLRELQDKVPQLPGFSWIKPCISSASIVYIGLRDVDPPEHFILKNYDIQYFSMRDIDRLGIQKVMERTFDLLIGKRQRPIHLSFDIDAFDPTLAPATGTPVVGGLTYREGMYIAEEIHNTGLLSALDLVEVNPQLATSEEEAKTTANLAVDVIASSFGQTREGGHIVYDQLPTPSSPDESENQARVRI

[6] = molecular target: T3, Proteasome subunit beta (Trypanosoma cruzi) (UniProt O96673); assay: Trypanosoma cruzi proteasome chymotrypsin-like activity (TcProtChymo) assay.; note: in the data most compounds retested in dose-response had high values; assay type: functional; details: 9.37 µM
T3 sequence (whole entry): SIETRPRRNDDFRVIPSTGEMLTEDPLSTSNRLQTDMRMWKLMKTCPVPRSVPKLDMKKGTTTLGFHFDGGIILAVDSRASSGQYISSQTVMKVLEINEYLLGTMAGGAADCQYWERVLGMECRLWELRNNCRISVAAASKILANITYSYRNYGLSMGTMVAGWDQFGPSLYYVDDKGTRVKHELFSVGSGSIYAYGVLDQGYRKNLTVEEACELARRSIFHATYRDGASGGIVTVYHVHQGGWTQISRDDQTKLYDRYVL

Homo sapiens = species: Homo sapiens; assay: To identify inhibition of the IFN signalling (Jak-Stat) pathway via expression of an eGFP reporter gene under the control of an IFN-stimulated response element (ISRE) containing MxA promoter.; assay type: functional; details: 30 µM
[7] = molecular target: T4, Tyrosyl-tRNA synthetase, putative (Trypanosoma cruzi (strain CL Brener)) (UniProt Q4DSP6); assay: Trypanosoma cruzi tyrosyl tRNA synthetase (TcYRS) _High Tyrosine SOP; assay type: functional; details: 30 µM; note: in the data most compounds retested in dose-response had high values
T4 sequence (whole entry): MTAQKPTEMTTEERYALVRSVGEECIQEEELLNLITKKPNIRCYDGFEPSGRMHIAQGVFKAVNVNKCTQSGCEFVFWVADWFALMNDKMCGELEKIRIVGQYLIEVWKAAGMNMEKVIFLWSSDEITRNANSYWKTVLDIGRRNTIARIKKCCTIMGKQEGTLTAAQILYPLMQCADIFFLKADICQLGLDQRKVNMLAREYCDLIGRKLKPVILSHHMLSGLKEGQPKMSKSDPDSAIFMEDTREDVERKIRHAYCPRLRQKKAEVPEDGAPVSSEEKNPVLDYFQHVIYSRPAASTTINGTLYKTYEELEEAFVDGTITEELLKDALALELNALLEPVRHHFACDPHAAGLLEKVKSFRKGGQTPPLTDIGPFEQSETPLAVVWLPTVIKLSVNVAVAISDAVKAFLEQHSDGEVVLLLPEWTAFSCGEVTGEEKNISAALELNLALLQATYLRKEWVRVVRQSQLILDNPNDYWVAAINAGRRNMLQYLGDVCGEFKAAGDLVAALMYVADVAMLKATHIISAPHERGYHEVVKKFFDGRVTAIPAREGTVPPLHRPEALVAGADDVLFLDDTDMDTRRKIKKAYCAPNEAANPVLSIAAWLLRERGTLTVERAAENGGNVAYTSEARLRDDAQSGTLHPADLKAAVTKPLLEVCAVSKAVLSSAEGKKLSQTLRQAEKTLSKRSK

[8] = molecular target: T4, Tyrosyl-tRNA synthetase, putative (Trypanosoma cruzi (strain CL Brener)); assay: Trypanosoma cruzi tyrosyl tRNA synthetase (TcYRS) SOP; assay type: functional; details: 30 µM
[9] = molecular target: Chromo domain-containing protein 1 (Saccharomyces cerevisiae (strain ATCC 204508 / S288c) (Baker's yeast)) (UniProt P32657); assay: ScCHD-1 Enzyme Inhibition Assay; assay type: functional; details: 30 µM; note: in the data most compounds retested in dose-response had high values
Chain of Chromo domain-containing protein 1 (Saccharomyces cerevisiae (strain ATCC 204508 / S288c) (Baker's yeast)) (P32657 whole entry, the tested form may be a part): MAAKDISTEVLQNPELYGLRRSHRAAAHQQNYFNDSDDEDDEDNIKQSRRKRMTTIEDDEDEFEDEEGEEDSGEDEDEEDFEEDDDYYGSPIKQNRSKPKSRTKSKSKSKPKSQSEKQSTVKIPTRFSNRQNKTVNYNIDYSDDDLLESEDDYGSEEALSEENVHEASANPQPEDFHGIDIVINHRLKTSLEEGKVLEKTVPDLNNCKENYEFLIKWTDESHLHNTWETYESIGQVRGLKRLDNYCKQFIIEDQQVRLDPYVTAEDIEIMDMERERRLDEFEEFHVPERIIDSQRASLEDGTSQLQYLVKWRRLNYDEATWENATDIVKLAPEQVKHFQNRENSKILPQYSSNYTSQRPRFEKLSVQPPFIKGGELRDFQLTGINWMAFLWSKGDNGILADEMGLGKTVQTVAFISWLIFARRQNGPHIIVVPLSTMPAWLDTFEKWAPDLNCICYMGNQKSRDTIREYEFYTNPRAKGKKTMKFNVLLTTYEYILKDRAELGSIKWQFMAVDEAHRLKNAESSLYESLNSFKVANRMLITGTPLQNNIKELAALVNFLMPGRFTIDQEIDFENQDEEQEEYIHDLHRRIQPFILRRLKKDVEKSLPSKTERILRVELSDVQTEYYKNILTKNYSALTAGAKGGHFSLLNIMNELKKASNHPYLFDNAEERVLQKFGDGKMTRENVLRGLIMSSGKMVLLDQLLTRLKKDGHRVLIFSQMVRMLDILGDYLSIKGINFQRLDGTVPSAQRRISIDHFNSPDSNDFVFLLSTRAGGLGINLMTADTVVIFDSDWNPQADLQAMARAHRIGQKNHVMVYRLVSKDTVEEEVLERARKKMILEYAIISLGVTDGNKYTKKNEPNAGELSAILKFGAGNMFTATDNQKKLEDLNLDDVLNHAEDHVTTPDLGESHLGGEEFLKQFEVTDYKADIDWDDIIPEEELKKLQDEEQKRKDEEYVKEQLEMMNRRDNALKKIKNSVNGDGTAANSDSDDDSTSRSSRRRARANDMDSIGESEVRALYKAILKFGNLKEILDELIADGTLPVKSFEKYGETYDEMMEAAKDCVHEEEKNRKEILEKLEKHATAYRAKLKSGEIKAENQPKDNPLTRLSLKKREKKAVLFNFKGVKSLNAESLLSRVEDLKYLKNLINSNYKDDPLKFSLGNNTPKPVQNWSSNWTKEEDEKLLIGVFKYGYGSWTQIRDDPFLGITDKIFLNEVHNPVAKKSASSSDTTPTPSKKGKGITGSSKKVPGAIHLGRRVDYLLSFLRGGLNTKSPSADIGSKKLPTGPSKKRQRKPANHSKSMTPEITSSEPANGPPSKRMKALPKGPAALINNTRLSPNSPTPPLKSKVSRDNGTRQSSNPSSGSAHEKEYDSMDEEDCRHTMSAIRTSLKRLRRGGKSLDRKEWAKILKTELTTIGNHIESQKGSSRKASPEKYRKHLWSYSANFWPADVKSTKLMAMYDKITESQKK

Chain of Protein translocase subunit SecA (Escherichia coli (strain K12)) (P10408 whole entry): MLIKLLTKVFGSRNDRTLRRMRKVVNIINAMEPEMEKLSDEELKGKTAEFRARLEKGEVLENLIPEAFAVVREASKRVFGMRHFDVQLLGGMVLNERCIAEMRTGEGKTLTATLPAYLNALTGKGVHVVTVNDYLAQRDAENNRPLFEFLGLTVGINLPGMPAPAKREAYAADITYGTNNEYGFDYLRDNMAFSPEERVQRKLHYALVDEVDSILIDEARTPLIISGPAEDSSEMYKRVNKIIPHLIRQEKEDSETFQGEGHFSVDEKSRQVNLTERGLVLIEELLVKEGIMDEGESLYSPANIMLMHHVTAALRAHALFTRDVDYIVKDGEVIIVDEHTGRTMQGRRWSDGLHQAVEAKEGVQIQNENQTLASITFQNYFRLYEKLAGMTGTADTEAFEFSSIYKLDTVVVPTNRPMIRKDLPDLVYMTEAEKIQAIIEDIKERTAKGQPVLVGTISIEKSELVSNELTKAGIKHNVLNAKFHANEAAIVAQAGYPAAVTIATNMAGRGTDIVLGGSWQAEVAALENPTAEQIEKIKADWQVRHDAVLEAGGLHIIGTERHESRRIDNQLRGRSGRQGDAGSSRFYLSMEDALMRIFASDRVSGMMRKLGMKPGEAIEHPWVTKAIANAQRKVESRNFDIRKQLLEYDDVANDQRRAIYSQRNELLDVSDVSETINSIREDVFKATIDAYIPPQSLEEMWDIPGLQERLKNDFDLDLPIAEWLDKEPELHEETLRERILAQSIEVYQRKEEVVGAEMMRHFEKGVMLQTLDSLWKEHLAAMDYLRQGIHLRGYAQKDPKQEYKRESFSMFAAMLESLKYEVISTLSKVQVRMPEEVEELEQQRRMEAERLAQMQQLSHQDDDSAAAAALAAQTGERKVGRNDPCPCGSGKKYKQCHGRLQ
Chain of Sialic acid-binding Ig-like lectin 9 (Homo sapiens) (Q9Y336 whole entry): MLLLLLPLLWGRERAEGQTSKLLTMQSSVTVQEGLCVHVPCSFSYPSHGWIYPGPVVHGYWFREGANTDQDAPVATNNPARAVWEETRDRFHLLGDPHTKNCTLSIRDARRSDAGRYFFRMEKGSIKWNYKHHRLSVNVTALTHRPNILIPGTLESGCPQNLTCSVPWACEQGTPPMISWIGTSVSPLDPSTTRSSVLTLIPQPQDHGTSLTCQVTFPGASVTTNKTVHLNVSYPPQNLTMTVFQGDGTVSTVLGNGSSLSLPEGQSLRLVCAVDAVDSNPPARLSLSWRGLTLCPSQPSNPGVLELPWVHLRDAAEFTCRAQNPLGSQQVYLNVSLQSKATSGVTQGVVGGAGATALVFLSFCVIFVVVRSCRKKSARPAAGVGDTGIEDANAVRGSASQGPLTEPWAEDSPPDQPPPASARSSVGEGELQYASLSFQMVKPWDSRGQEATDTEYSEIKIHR

Row | Compound | Percent Effect [1] [%] | Percent Effect [2] [%] | Percent Effect [3] [%] | Percent Effect [4] [%] | Percent Effect (Trypanosoma cruzi) [%] | Percent Effect [5] [%] | Percent Effect [6] [%] | Percent Effect (Homo sapiens) [%] | Percent Effect [7] [%] | Percent Effect [8] [%] | Percent Effect [9] [%]
1 | CCOC(=O)c1sc2ccsc2c1CNC(=O)C(C)(C)C#N | -2.65 | 0 | 8.08 | 1.84 | 1.76 | -5.73 | -5.57 | 13.9 | 5.94 | 11 | 14.5
2 | COc1cccc(CN2C[C@@H]3COC[C@]3(COCc3ccncc3)C2)c1 | -5.26 | 8.11 | 5.1 | -1.02 | 6.94 | -4.14 | 14.6 | 5.58 | 2.16 | 10.3 | -0.65
3 | O=C(NCc1ccncc1)N(Cc1ccccc1F)C1CC1 | -6.03 | 18.7 | -7.25 | 29.6 | 10.2 | 51 | 17.1 | 5.89 | 2.73 | 16.1 | -6.63
4 | Cc1nc(N2CCN(C(=O)c3ccsc3)CC2)c2cnn(C)c2n1 | -3.6 | 2.7 | -6.08 | 16.1 | 1.6 | -6.01 | 5.04 | 5.31 | 4.43 | 13.6 | -7.11
5 | Cc1noc(C)c1CN1CC2(CCN(C(=O)c3cscn3)CC2)CC1=O | -5.65 | 10.4 | 0.445 | 16.6 | 5.01 | -5.52 | 14.1 | 0.0432 | 6.45 | 11.1 | -2.57
6 | CC(OCC(F)(F)F)C(=O)Nc1ccc(-n2cncn2)nc1 (configuration not stated) | -3 | 2.6 | 24.5 | -9.5 | -1.27 | 1.05 | 8.49 | 22.3 | 5.71 | 9.41 | -17.1
7 | Cn1c(CN2CCOC(c3nc(C(C)(C)C)n[nH]3)C2)nnc1C1CC1 (configuration not stated) | -7.68 | -26 | -4.74 | -20.2 | 7.35 | -8.63 | 4.93 | -6.09 | 3.81 | 18.8 | -22.6
8 | CN1CC(C(=O)NC(C)(C)C)CC1=O (configuration not stated) | -3.04 | -5.48 | -0.441 | -0.584 | -0.595 | -3.59 | 3 | -7.57 | 2.08 | 8.64 | 6.01
9 | Cc1cnn(CC(C)NCc2ccc(S(C)(=O)=O)cc2)c1 (configuration not stated) | -2.77 | 13.9 | -0.525 | 2.13 | -1.74 | -3.23 | 12.3 | 0.644 | 8.33 | 25.3 | -28
10 | O=C1CC[C@H]2[C@H](CCN2C(=O)C2CCOCC2)N1Cc1ccncc1 | -2.75 | 22.7 | -7.93 | 0.426 | 2.95 | -3.35 | 17.7 | -2.05 | 6.35 | 15.4 | -9.4
11 | O=C(C1CC(=O)N(C2CCCC2)C1)N1CCN(CCn2cccc2)CC1 (configuration not stated) | -3.53 | 13.3 | -5.45 | 19.8 | 2.82 | 13.5 | 16.9 | 23 | 3.83 | 13.6 | -7.64
12 | CC(CN1CCOCC1)NCc1nncn1C1CCCCC1 (configuration not stated) | -2.55 | 1.39 | -4.5 | -12 | -5.54 | 3.09 | 9.65 | -2.46 | 6.32 | 5.13 | -1.99
13 | CC(C)Cc1cc(NC(=O)c2ccc(=O)[nH]n2)n(C)n1 | -8.11 | 18.2 | -1.51 | 12.1 | 3.75 | 2.85 | 4.73 | 0.756 | 8.74 | 24.4 | -11.8
14 | CCn1ccnc1CN1CCN(CCC(=O)NC(C)(C)C)CC1C (configuration not stated) | -2.88 | 8.11 | -0.327 | 5.56 | 3.71 | 10 | 5.16 | 5.99 | 10.9 | 15.8 | -3.56
15 | CN(CC(=O)NCc1ccccn1)CC1CCCN1c1cccnn1 (configuration not stated) | -1.59 | -5.41 | -4.72 | -0.887 | -2.15 | -3.75 | 27.8 | 3.47 | 8.91 | 1.22 | -0.357
16 | Cc1cnc(N)c(C(=O)C2CCN(C(=O)c3ccccc3F)CC2)c1 | -7.77 | 13.3 | 4.93 | 7.45 | 2.76 | -2.56 | 6.26 | 33 | 7.45 | 8.97 | -6.49
17 | O=C(CCc1cccnc1)N(Cc1ccsc1)CC1CCCO1 (configuration not stated) | -1.63 | -2.7 | -0.366 | -2.41 | 1.93 | 1.91 | 10.3 | -6.2 | 1.59 | 7.32 | -3.52
18 | CC(C)n1cc(CN2CCCN(C(=O)c3ccc[nH]3)CC2)cn1 | -1.88 | 13.5 | -0.748 | -5.21 | 2.73 | 15.8 | 20.2 | -10.5 | 12.9 | 13.4 | -0.327
19 | CCN1CCOC(CNCc2ccccn2)C1 (configuration not stated) | -1.35 | 0 | -15.7 | 4.04 | 7.19 | 1.8 | -3.64 | -4.24 | 8.37 | 16.1 | -1.88
20 | CCn1ncc2c1CCCC2NCc1ccc(OC)c(C)c1 (configuration not stated) | -7.95 | 12.7 | -10.6 | 11.1 | 7.08 | -3.42 | 1.23 | 0.115 | 4.43 | 16.5 | -6.17
21 | CC(CNC(=O)c1ccccc1Oc1cccnc1)N(C)C (configuration not stated) | -2.21 | 10.8 | -2.99 | 12.9 | 5.41 | -0.476 | 5.69 | -6.47 | 3.7 | 9.76 | -1.53
22 | NS(=O)(=O)c1ccc(NC(=O)CSc2ccc3c(c2)CCC3)cc1 | -2.43 | -2.7 | 2.08 | -4.31 | -4.69 | -21.2 | 13.1 | 6.93 | 1.98 | -13.4 | 17.3
